LGR2 antag: inhibitors of bursicon-induced LGR2 CRE-luciferase signal, primary screen, cell-based, HEK293, CRE-luciferase reporter, bursicon stimulation; hit rate 0.35% among 380,000; inhibition, % at 9.99 µM; bursicon-stimulated, 4 h;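 active = drop in luminescence signal, shown as inhibition above about 50% in the replicate tests, limit read from the data, passing the limit was not always enough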;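 note: agonist challenge used bursicon conditioned medium at about half maximal strength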
TWEAK Fn14 block: inhibitors of TWEAK-Fn14 signaling, primary screen, luciferase reporter cells, uHTS; TWEAK-stimulated Fn14 reporter cells, luciferase luminescence, 8 h; inhibition, % at 10 µM; hit rate 2% among 360,000; AID 1159606, 2016; in the data active = inhibition above about 50%
TROY signal inh: inhibitors of TROY-driven NF-kB signaling, primary screen, Q293 LMP1-TROYcd cells, NF-kB luciferase, uHTS | Q293 LMP1-TROYcd NF-kB luciferase reporter, 4 h | inhibition, % at 10 µM | hit rate 0.98% among 360,000 | AID 1347056, 2019;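 active = compounds whose plate-normalised and pattern-corrected inhibition of the luciferase reporter signal at the single screening dose is 50% or more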
LMP1 NFkB inh: EBV LMP1-driven NF-kappaB luciferase reporter inhibitors, primary screen, cell-based, luminescence, single point; LMP1-induced NF-kappaB luciferase reporter cells; inhibition, % at 12.5 µM; hit rate 0.69% among 350,000; AID 504558, 2011; in the data active = inhibition above about 41%
EWS-Fli block: EWS/Fli-driven NR0B1 reporter inhibitors, primary screen, A673 cells, NR0B1 luciferase, luminescence, MLPCN library; viability-normalised; inhibition, % at 12.6 µM; hit rate 0.67% among 350,000;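 active = mean inhibition of at least 50% after viability correction, with every replicate also passing that limit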;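 note: firefly luciferase signal divided by Alamar Blue viability fluorescence both relative to DMSO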
Hits are given with their value; i = inactive; ? = inconclusive; nt = not tested or not shown. Sampled rows, rich in hits. Any-hit rate of the full collection: about 2.6%.

SMILES	LGR2 antag	TWEAK Fn14 block	TROY signal inh	LMP1 NFkB inh	EWS-Fli block
CCN1[C@@H]2Cn3c(ccc(/C=C/c4ccccc4)c3=O)[C@H]1[C@@H](C(=O)NC1Cc3ccccc3C1)[C@@H]2CO	i	nt	nt	nt	i
COc1cccc(/C=C2\SC(=S)N(CCCC(=O)Nc3cc(C)on3)C2=O)c1	i	i	i	i	i
Cc1ccc(-c2nc3cc(N)ccc3o2)cc1Br	i	i	i	i	i
S=C(Nc1ccc(N2CCOCC2)cc1)Nc1ccc2nc(-c3ccco3)c(-c3ccco3)nc2c1	nt	72	i	i	nt
CCOc1ccc(N=C(NN)c2ccc3ccccc3n2)cc1	?	94.4	86.8	i	nt
COc1ccc(S(=O)(=O)N(C)C[C@@H]2Oc3ccc(NC(=O)c4ccncc4)cc3CC(=O)N([C@@H](C)CO)C[C@H]2C)cc1	i	nt	nt	nt	i
CC(NC(=O)Cn1ncc(Cl)c(Cl)c1=O)C12CC3CC(CC(C3)C1)C2 (stereo not drawn)	nt	103	87	i	nt
CC(C)(C)C1CCc2c(sc(NC(=O)C3CC=CCC3C(=O)O)c2C#N)C1 (stereo not drawn)	i	i	56	i	nt
O=C(Nc1ccc2c(c1)OCCO2)c1ccc(Cl)cc1Cl	52	i	i	i	i
Cc1nn(-c2ccccc2)c(Cl)c1/C=C1\SC(=S)N(CCCCCC(=O)O)C1=O	i	i	i	i	i
CCCn1c(CN2CCN(C(=O)OCC)CC2)nc2cc(NC(=O)CC)ccc21	i	i	i	i	59
COc1ccc(-c2nc(-c3ccccn3)no2)cc1	100	102	83	81	86
Nc1nc(C(=O)N2CCOCC2)nn1S(=O)(=O)c1ccc(Cl)cc1	nt	i	i	i	nt
O=S(=O)(/C(=C\c1ccc(C(F)(F)F)cc1)c1nc2ccccc2[nH]1)c1ccccc1	nt	99.8	53.6	i	nt
COc1ccc(CNC(=O)C[C@@H]2C[C@@H]3c4cc(NS(=O)(=O)c5ccc(F)cc5)ccc4O[C@@H]3[C@H](CO)O2)cc1	i	nt	nt	nt	i
O=C(C[C@H]1C[C@@H]2c3cc(NC(=O)c4ccc5c(c4)OCO5)ccc3O[C@@H]2[C@H](CO)O1)NCC(F)(F)F	i	nt	nt	nt	i
Cc1cc(C(=O)Nc2cccc3c2O[C@@H](CN(C)S(=O)(=O)c2c(C)noc2C)[C@@H](C)CN([C@H](C)CO)C3=O)n(C)n1	i	nt	nt	nt	i
CSc1ccccc1C(=O)Nc1ccc2c(c1)OCCO2	nt	i	i	i	nt
Cc1ccc(C)c(S(=O)(=O)/N=C2\C=C(NS(=O)(=O)c3ccccc3)C(=O)c3ccccc32)c1	i	i	i	i	i
c1ccc(-c2nc3ccccc3[nH]2)nc1	i	i	i	i	i
O=C(C[C@H]1C=C[C@@H](NS(=O)(=O)c2ccccc2)[C@H](CO)O1)NCc1ccccc1F	i	nt	nt	nt	i
Fc1cccc(Cl)c1/C=C/c1cnc2ccccc2n1	91	i	i	i	82
COCCn1c(C)c(C)c2c(NCCc3ccccc3)ncnc21	i	i	80.2	i	i
c1ccc2c(c1)oc1c(Nc3ccc(CN4CCOCC4)cc3)ncnc12	nt	75	52	i	nt
O=C(NCC(F)(F)F)[C@@H]1[C@@H](CO)[C@@H]2Cn3c(cccc3=O)[C@@H]2N1CCC(F)(F)F	i	nt	nt	nt	i
SMILES	LGR2 antag	TWEAK Fn14 block	TROY signal inh	LMP1 NFkB inh	EWS-Fli block
CNC[C@H]1Oc2ccc(N(C)C)cc2CC(=O)N([C@H](C)CO)C[C@H]1C	i	nt	nt	nt	i
C/C=C/c1ccc([C@H]2[C@@H](CO)N(CCC(F)(F)F)[C@@H]2CNC(=O)C2CCC2)cc1	i	nt	nt	nt	nt
COc1ccc(C(=O)Nc2ccc(Cl)c(S(=O)(=O)Nc3ccccc3OC)c2)cc1	i	81	53	i	nt
O=[N+]([O-])c1cc(Cc2ccccc2)cc(C=Nc2ccc(N3CCOCC3)cc2)c1O	nt	i	i	i	nt
O=C(Nc1ccn(CCOC(=O)c2ccccc2)c(=O)n1)c1ccccc1	i	i	54	nt	i
Cc1ccc(C(C)C)c(OCCNC(=O)c2cncc(Br)c2)c1	nt	i	i	i	nt
C[C@H](CO)N1C[C@H](C)[C@@H](CN(C)CC2CC2)OCCCC[C@H](C)Oc2ccc(NS(=O)(=O)c3ccccc3)cc2C1=O	i	nt	nt	nt	nt

Bioassay records deposited in PubChem by several laboratories.
